Results reported in PubChem BioAssay (NCATS).
Inconclusive results are not listed. Calls of active or inactive are those of the source. Calls follow the shape of the dose curve; as a rule, active = well fitted cell-killing curve with a large enough effect; inconclusive = small, poorly fitted or top-dose-only effect, or effect the other way; inactive = flat fitted curve, though single readings scatter. Where a SMILES comes first, the peptide text is derived from it. Bridges are numbered along the chain shown (N, C = ends). [ ]: non-standard residue; d: D form. NMeY = CN[CH](Cc1ccc(O)cc1)C(=O)O

Key:
Assay in all cases: Primary qHTS to identify gynecologic anti-cancer compounds using libraries of approved drugs and bioactive compounds (AID 1345084); also: nearly all actives have a fitted effect of over 55% in size
Conditions in all cases: Gynecologic cancer cell panel viability, ATPlite luminescence, 48 h; series mostly up to 57.5 µM
[1] = test system: OV90
Summary of the method: (§1)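 Luminescence from the ATPlite ATP-monitoring reagent indicates viable cell number; lower signal means cytotoxicity. Cells received compound 16 h after seeding and were exposed for 48 h across five concentrations.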

[2] = test system: PA-1
Summary of the method: as §1

[3] = test system: SKOV3
Summary of the method: as §1

[4] = test system: Tov-21-G
Summary of the method: as §1

[5] = test system: Tov112D
Summary of the method: as §1
% is scaled to controls: 0 for no effect and ±100 for the full control effect.

CC1OC(O[C@H]2CC[C@@]3(C)C(CC[C@]4(C)C3CC=C3C5CC(C)(C)CC[C@]5(C(=O)OC5OC(CO)C(OC6OC(COC7OCC(O)C(O)C7O)C(O)C(O)C6O)C(O)C5O)CC[C@]34C)C2(C)C)C(O)C(O)C1OC1OCC(OC2OCC(O)C(O)C2O)C(O)C1O (stereo not given in full)
inactive: activity change, negative = cytotoxicity [1] 5.67% [at 6.55 µM] | activity change, negative = cytotoxicity [2] -4.41% [at 6.55 µM] | activity change, negative = cytotoxicity [3] 5.68% [at 6.55 µM] | activity change, negative = cytotoxicity [4] -0.908% [at 6.55 µM] | activity change, negative = cytotoxicity [5] -13.2% [at 6.55 µM]

C=C1CCC2C(C(C)(C)O)CCC2(C)CC(O)C(=C)CCC1O (stereo not given)
inactive: Potency [1] | Potency [2] | Potency [3] | Potency [4] | Potency [5]

CC1C=CC2CCCCC2C1CCC1CC(O)CC(=O)O1 (stereo not given)
inactive: Potency [1] | Potency [2] | Potency [3] | Potency [4] | Potency [5]

C[C@H]1C(=O)N2c3ccccc3[C@@]3(O)C[C@@H]4C(=O)N[C@](C)(c5nc6ccccc6c(=O)n54)N1[C@@H]23
inactive: Potency [1] | Potency [2] | Potency [3] | Potency [4] | Potency [5]

Nc1ncnc2c([C@@H]3N[C@H](CO)[C@@H](O)[C@H]3O)c[nH]c12
inactive: Potency [1] | Potency [2] | Potency [3] | Potency [4] | Potency [5]

O=C(/C=C/c1ccc(O)cc1)OC1[C@H](O)CC(O)(C(=O)O)C[C@H]1O (stereo not given in full)
inactive: Potency [1] | Potency [2] | Potency [3] | Potency [4] | Potency [5]

Nc1ncnc2c1ncn2CCNCCCCCO
inactive: Potency [1] | Potency [2] | Potency [3] | Potency [4] | Potency [5]

C[C@H](Nc1ncnc2nc[nH]c12)c1cc2ccc(F)cc2nc1-c1ccccn1
inactive: Potency [1] | Potency [2] | Potency [3] | Potency [4] | Potency [5]

COc1ccc(/C=C\C(=O)O)c(O[C@@H]2O[C@H](CO)[C@@H](O)[C@H](O)[C@H]2O)c1
inactive: Potency [1] | Potency [2] | Potency [3] | Potency [4] | Potency [5]

C=CC(C)(C)C12C=C(OC)C(=O)N3C(C(C)C)C(=O)NC31N(OC)c1ccccc12 (stereo not given)
inactive: Potency [1] | Potency [2] | Potency [3] | Potency [4] | Potency [5]

C=C1CCC2C(C)(C(=O)O)CCCC2(C)C1CCC(C)CC(=O)O (stereo not given)
inactive: Potency [1] | Potency [2] | Potency [3] | Potency [4] | Potency [5]

C=C1CC[C@@H]2[C@@](C)(CO[C@@H]3O[C@H](CO)C(O)[C@H](O)C3O)[C@H](O)CC[C@@]2(C)[C@@H]1CC/C(C)=C/CO (stereo not given in full)
inactive: activity change, negative = cytotoxicity [1] 6% [at 11.6 µM] | activity change, negative = cytotoxicity [2] 7% [at 11.6 µM] | activity change, negative = cytotoxicity [3] -9.26% [at 11.6 µM] | activity change, negative = cytotoxicity [4] 4.35% [at 11.6 µM] | activity change, negative = cytotoxicity [5] 4.42% [at 11.6 µM]

COC1CC(O[C@H]2CC[C@@]3(C)C(=CC[C@]4(O)C3[C@H](OC(C)=O)[C@@H](OC(=O)c3ccccc3)[C@]3(C)[C@@H](C(C)=O)CC[C@@]34O)C2)OC(C)C1OC1CC(OC)C(OC2CC(OC)C(OC3OC(C)C(OC4OC(CO)C(O)C(O)C4O)C(OC)C3O)C(C)O2)C(C)O1 (stereo not given in full)
inactive: activity change, negative = cytotoxicity [1] 7.55% [at 6.55 µM] | activity change, negative = cytotoxicity [2] -5.59% [at 6.55 µM] | activity change, negative = cytotoxicity [3] 11% [at 6.55 µM] | activity change, negative = cytotoxicity [4] -0.609% [at 6.55 µM] | activity change, negative = cytotoxicity [5] 2.04% [at 6.55 µM]

COC1/C=C/C(C)(O)C(SCC(N)C(=O)O)CC(=O)OC(C)C(C)CC/C=C/1C (stereo not given)
inactive: Potency [1] | Potency [2] | Potency [3] | Potency [4] | Potency [5]

C=C1CCC2C(C)(C(=O)O)CCCC2(C)C1CC/C(=C\CO)CO (stereo not given)
inactive: Potency [1] | Potency [2] | Potency [3] | Potency [4] | Potency [5]

C=C[C@H]1C(O[C@@H]2O[C@H](CO)[C@@H](O)[C@H](O)[C@H]2O)OC=C2C(=O)N3CCc4c([nH]c5ccccc45)[C@H]3C[C@H]21 (stereo not given in full)
inactive: Potency [1] | Potency [2] | Potency [3] | Potency [4] | Potency [5]

CC(=O)c1ccc(O[C@@H]2O[C@H](CO)[C@@H](O)[C@H](O)[C@H]2O)cc1
inactive: Potency [1] | Potency [2] | Potency [3] | Potency [4] | Potency [5]

CC(=O)c1c(O)cc(O[C@@H]2O[C@H](CO)[C@@H](O)[C@H](O)[C@H]2O)cc1O
inactive: Potency [1] | Potency [2] | Potency [3] | Potency [4] | Potency [5]

O=C(O)c1cc(I)ccc1NC(=O)[C@H](Cc1ccccc1)NCc1ccccc1
inactive: Potency [1] | Potency [2] | Potency [3] | Potency [4] | Potency [5]

CCOC(=O)c1sc(NC(=O)[C@H](C(C)C)n2c(=O)[nH]c3ccccc3c2=O)nc1C
inactive: Potency [1] | Potency [2] | Potency [3] | Potency [4] | Potency [5]

CCC(C)C1NC(=O)C2CCCN2C(=O)C(NC(C)=O)C(C)OC(=O)C(Cc2ccc(OC)cc2)N(C)C(=O)C2CCCN2C(=O)C(C(C)C)NC1=O (stereo not given) (Ac-TPIVP[NMeY](Me); ester 1-C; configuration not given here)
inactive: Potency [1] | Potency [2] | Potency [3] | Potency [4] | Potency [5]

CC(C)=CCC/C(C)=C/Cc1ccc(O)c(C2OC(=O)c3cc(C(=O)O)cc(O)c32)c1O (stereo not given)
inactive: Potency [1] | Potency [2] | Potency [3] | Potency [4] | Potency [5]
